# Inconclusive results are not listed. The source made the active and inactive calls. The calls were made as follows, unless noted: active = hit-call score of the fitted dose curve at least 0.9, where 1 is the maximum; inactive = score below 0.9.
# Assays:
# [1] = read-out: Monocyte Chemoattractant Protein-1 (MCP1), CCL2 (gene 6347); assay: BSK_SAg_MCP1: BioMAP Diversity Plus: SAg Assay for Monocyte Chemoattractant Protein-1 (MCP1) Biomarker Activity (AID 2283090); conditions: primary human HUVEC with PBMC; actives raise or lower the signal
# In short: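 MCP-1 levels in the endothelial–PBMC SAg co-culture were quantified by ELISA at 24 h post-dosing; both increases and decreases versus DMSO scored. Cytotoxicity monitored by SRB total protein in parallel cultures.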
# [2] = read-out: E-selectin (Homo sapiens) (UniProt P16581); assay: BSK_SAg_Eselectin: BioMAP Diversity Plus: SAg Assay for Eselectin Biomarker Activity (AID 2283091); conditions: primary human HUVEC with PBMC; actives raise or lower the signal
# In short: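 Cell-surface E-selectin is read by ELISA at 24 h in the SAg co-culture of HUVEC and PBMC. Curves are fitted in both directions relative to DMSO. Parallel SRB total-protein staining tracks overt toxicity.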
# [3] = read-out: Monokine induced gamma interferon (MIG), CXCL9 (gene 4283); assay: BSK_SAg_MIG: BioMAP Diversity Plus: SAg Assay for Monokine induced gamma interferon (MIG) Biomarker Activity (AID 2283092); conditions: primary human HUVEC with PBMC; actives raise or lower the signal
# In short: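 ELISA readout of MIG/CXCL9; primary human umbilical vein endothelial cells co-cultured with peripheral blood mononuclear cells; 24 h post-dose; gain/loss fit vs DMSO baseline.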
# [4] = BSK_SAg_PBMCCytotoxicity: PBMC Cytotoxicity Assessment in the BioMAP Diversity Plus: SAg Assay (AID 2283093); conditions: primary human HUVEC with PBMC;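 also: PBMC viability measured as Alamar Blue reduction fluorescence at 546/580 nm; fitted both ways against DMSO so a hit may be loss or gain of signal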
# In short: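 Compound added to 75,000 PBMC/well for 1 h; SEB and TSST-1 then added at 20 ng/mL final each; 90 h incubation; Alamar Blue 6 h; read 546/580 nm ex/em. Activity fitted bidirectionally relative to DMSO baseline.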
# [5] = read-out: Interleukin-8 (IL8), CXCL8 (gene 3576); assay: BSK_SAg_IL8: BioMAP Diversity Plus: SAg Assay for Interleukin-8 (IL8) Biomarker Activity (AID 2283094); conditions: primary human HUVEC with PBMC; actives raise or lower the signal
# In short: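 Human umbilical vein endothelial cells co-cultured with PBMC, stimulated with superantigen; IL-8 measured by ELISA 24 h after chemical dosing. Bidirectional fitting versus DMSO; SRB staining in parallel cultures tracks cytotoxicity.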
# [6] = BSK_SAg_Proliferation: Cell Proliferation Assessment in the BioMAP Diversity Plus: SAg Assay (AID 2283095); conditions: primary human HUVEC with PBMC
# In short: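 Human umbilical vein endothelial cells co-cultured with PBMC; sulforhodamine B total-protein staining (0.1% SRB after 10% TCA fixation, absorbance 560 nm) at 96 h in sub-confluent culture. Fitted bidirectionally against DMSO.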
# [7] = BSK_SAg_SRB: Viability Assessment in the BioMAP Diversity Plus: SAg Assay (AID 2283096); conditions: primary human HUVEC with PBMC;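 also: cells read one day after compound addition; hits may be either gain or loss of signal compared with DMSO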
# In short: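 Total protein by sulforhodamine B staining, 24 h after dosing, in HUVEC–PBMC co-culture; DMSO-referenced bidirectional fitting.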
# [8] = molecular target: human CYP1A1, CYP1A1 (gene 1543) (UniProt P04798); assay: NVS_ADME_hCYP1A1: NovaScreen (NVS) CYP450-related Enzyme Activity (ADME) Assay for human CYP1A1 (AID 2283100; active = hit-call score of the fitted dose curve at least 0.9, where 1 is the maximum)
# In short: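 Chemicals were first tested in duplicate at 10 uM, and those passing a 30% inhibition threshold were rerun as concentration series topping at 20 uM. Fluorescence read-out of recombinant enzyme turnover after 1 h, relative to acetonitrile.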
# [9] = molecular target: human CYP2B6, CYP2B6 (gene 1555) (UniProt P20813); assay: NVS_ADME_hCYP2B6: NovaScreen (NVS) CYP450-related Enzyme Activity (ADME) Assay for human CYP2B6 (AID 2283101; active = hit-call score of the fitted dose curve at least 0.9, where 1 is the maximum)
# In short: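 Fluorescence-based enzyme activity of recombinant human CYP2B6, measured 1 h post-dose against acetonitrile vehicle baseline. Screened at a single concentration of 10 uM in duplicate before concentration-response follow-up.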
# [10] = molecular target: human CYP1A2, CYP1A2 (gene 1544) (UniProt P05177); assay: NVS_ADME_hCYP1A2: NovaScreen (NVS) CYP450-related Enzyme Activity (ADME) Assay for human CYP1A2 (AID 2283102; active = hit-call score of the fitted dose curve at least 0.9, where 1 is the maximum;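 also: potency for inhibition since loss of fluorescence marks reduced CYP1A2 activity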)
# In short: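 Enzyme activity of insect-cell-expressed human CYP1A2 measured by fluorescence 0.5 h after compound addition, relative to acetonitrile. Compounds first tested in duplicate at 10 uM, actives followed up in concentration series.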
# [11] = molecular target: Cytochrome P450 2C19 (Homo sapiens) (UniProt P33261); assay: NVS_ADME_hCYP2C19: NovaScreen (NVS) CYP450-related Enzyme Activity (ADME) Assay for human CYP2C19 (AID 2283113; active = hit-call score of the fitted dose curve at least 0.9, where 1 is the maximum;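 also: potency for inhibition seen as loss of fluorescent signal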)
# In short: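 Compounds first screened in duplicate at 10 uM, then confirmed in concentration series. Insect-cell-expressed human CYP2C19 turned over a fluorogenic substrate, and fluorescence was read after 1 h. Inhibition taken as signal loss relative to acetonitrile.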
# [12] = molecular target: rat CYP1A2, Cyp1a2 (gene 24297) (UniProt P04799); assay: NVS_ADME_rCYP1A2: NovaScreen (NVS) CYP450-related Enzyme Activity (ADME) Assay for rat CYP1A2 (AID 2283115; active = hit-call score of the fitted dose curve at least 0.9, where 1 is the maximum)
# In short: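 Cell-free recombinant rat enzyme with fluorogenic substrate, read by fluorescence intensity 1 hour after dosing. Loss of signal versus acetonitrile negative control; primary screen at 10 uM in duplicate, actives followed in concentration series.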
# [13] = molecular target: human CYP2A6, CYP2A6 (gene 1548) (UniProt P11509); assay: NVS_ADME_hCYP2A6: NovaScreen (NVS) CYP450-related Enzyme Activity (ADME) Assay for human CYP2A6 (AID 2283099; active = hit-call score of the fitted dose curve at least 0.9, where 1 is the maximum)
# In short: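 Compounds screened at 10 uM (duplicate) and, if active, titrated to a 20 uM top concentration against insect-cell-expressed CYP2A6. Loss of fluorescent product signal after 0.5 h, relative to acetonitrile baseline, indicates inhibition.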
# [14] = molecular target: human CYP2C8, CYP2C8 (gene 1558) (UniProt P10632); assay: NVS_ADME_hCYP2C8: NovaScreen (NVS) CYP450-related Enzyme Activity (ADME) Assay for human CYP2C8 (AID 2283104)
# In short: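 Recombinant human CYP2C8 with fluorogenic substrate, 0.5 h, fluorescence intensity; signal loss fitted versus acetonitrile. Screened in duplicate at 10 uM, then actives run in concentration-response up to 20 uM.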
# [15] = molecular target: human CYP2J2, CYP2J2 (gene 1573) (UniProt P51589); assay: NVS_ADME_hCYP2J2: NovaScreen (NVS) CYP450-related Enzyme Activity (ADME) Assay for human CYP2J2 (AID 2283106; active = hit-call score of the fitted dose curve at least 0.9, where 1 is the maximum)
# In short: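 Cell-free assay of recombinant CYP2J2 with a fluorogenic substrate, read 1 h after dosing; loss of signal versus acetonitrile. Primary screen at 10 uM in duplicate, then concentration-response up to 20 uM for chemicals passing threshold (e.g., 30% inhibition).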
# [16] = molecular target: human CYP2D6, CYP2D6 (gene 1565) (UniProt P10635); assay: NVS_ADME_hCYP2D6: NovaScreen (NVS) CYP450-related Enzyme Activity (ADME) Assay for human CYP2D6 (AID 2283107; active = hit-call score of the fitted dose curve at least 0.9, where 1 is the maximum)
# In short: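 Fluorescence readout of recombinant CYP2D6 (insect-cell derived) activity after 1 h incubation with test chemical. Acetonitrile served as baseline, loss-of-signal direction. Single-concentration duplicate screening at 10 uM preceded concentration-response retesting.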
# [17] = molecular target: rat CYP2A1, Cyp2a1 (gene 24894) (UniProt P11711); assay: NVS_ADME_rCYP2A1: NovaScreen (NVS) CYP450-related Enzyme Activity (ADME) Assay for rat CYP2A1 (AID 2283114)
# In short: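 Recombinant rat CYP2A1, cell-free, fluorogenic substrate turnover read by fluorescence intensity 0.75 h after dosing. Primary screen at 10 uM in duplicate; actives rerun as concentration-response up to 20 uM; loss of signal versus acetonitrile control.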
# Chain of E-selectin (Homo sapiens) (P16581 whole entry, looked up): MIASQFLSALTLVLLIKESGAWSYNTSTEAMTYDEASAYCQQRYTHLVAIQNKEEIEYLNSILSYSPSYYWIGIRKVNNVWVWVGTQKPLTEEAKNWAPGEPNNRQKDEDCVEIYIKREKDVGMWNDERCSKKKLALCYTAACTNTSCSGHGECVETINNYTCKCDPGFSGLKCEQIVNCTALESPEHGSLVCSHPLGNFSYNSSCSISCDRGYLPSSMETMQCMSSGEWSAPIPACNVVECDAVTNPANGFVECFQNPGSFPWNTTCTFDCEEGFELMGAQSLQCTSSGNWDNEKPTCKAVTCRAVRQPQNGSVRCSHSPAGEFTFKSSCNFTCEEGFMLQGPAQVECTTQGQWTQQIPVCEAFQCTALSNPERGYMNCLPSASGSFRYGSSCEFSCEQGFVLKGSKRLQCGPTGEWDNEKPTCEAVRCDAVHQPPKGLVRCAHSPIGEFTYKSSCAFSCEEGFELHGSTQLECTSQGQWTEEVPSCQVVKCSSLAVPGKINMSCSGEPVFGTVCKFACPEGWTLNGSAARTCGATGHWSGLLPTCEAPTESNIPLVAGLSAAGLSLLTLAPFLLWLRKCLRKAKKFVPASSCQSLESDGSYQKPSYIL
# Chain of human CYP1A2, CYP1A2 (gene 1544) (P05177 whole entry, looked up): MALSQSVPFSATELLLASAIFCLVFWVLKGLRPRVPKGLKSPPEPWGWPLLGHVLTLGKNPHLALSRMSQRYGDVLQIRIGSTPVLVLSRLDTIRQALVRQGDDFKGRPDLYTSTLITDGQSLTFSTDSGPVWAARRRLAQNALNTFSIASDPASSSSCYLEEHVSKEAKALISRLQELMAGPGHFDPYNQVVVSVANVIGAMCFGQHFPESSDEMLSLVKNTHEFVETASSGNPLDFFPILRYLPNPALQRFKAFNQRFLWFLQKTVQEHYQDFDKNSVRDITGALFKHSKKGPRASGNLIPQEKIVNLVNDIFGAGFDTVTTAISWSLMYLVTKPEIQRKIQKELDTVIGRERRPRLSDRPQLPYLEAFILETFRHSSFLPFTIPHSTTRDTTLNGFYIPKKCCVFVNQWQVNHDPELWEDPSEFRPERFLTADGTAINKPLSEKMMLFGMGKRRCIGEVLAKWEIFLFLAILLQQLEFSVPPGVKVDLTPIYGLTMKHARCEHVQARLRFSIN
# Chain of rat CYP1A2, Cyp1a2 (gene 24297) (P04799 whole entry, looked up): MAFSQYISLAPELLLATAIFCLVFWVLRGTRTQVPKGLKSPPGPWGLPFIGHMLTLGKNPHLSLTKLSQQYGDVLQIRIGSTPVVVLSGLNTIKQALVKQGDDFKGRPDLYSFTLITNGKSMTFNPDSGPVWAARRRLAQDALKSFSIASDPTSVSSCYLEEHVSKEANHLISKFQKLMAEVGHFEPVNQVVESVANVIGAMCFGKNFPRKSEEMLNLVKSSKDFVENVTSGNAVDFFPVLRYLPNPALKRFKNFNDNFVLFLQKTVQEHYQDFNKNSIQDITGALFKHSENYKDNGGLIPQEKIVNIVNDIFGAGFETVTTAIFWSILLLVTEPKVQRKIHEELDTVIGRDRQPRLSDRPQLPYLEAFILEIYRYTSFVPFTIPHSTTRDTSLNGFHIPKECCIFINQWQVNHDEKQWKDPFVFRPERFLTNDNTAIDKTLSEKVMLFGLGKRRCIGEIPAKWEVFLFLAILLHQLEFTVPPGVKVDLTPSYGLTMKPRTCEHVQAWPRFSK
# Chain of human CYP2B6, CYP2B6 (gene 1555) (P20813 whole entry, looked up): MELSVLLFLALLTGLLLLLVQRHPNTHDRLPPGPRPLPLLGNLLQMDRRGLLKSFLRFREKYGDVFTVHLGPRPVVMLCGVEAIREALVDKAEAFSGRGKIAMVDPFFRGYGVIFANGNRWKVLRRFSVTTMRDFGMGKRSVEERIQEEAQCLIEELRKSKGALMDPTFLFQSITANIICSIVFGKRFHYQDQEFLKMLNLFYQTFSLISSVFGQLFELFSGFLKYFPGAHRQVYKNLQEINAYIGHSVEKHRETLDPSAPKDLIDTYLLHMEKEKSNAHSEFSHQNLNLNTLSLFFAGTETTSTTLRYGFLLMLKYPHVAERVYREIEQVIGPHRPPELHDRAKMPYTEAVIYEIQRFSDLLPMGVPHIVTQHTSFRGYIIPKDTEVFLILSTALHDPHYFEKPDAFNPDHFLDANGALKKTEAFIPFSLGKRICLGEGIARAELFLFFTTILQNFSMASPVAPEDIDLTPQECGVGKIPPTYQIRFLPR
# Chain of human CYP2C8, CYP2C8 (gene 1558) (P10632 whole entry, looked up): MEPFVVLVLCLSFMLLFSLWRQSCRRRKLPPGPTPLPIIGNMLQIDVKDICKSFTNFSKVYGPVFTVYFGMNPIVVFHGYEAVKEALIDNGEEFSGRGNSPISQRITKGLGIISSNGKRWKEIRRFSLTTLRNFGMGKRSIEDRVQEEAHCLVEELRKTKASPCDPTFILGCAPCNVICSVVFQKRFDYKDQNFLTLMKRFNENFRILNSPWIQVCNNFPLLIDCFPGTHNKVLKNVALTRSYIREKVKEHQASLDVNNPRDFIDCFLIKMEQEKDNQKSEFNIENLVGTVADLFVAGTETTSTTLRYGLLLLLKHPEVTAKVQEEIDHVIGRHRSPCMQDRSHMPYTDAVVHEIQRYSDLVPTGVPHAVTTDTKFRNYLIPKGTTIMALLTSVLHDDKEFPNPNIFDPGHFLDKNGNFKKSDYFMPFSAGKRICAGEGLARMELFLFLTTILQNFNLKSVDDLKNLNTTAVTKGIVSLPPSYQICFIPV
# Chain of human CYP2D6, CYP2D6 (gene 1565) (P10635 whole entry, looked up): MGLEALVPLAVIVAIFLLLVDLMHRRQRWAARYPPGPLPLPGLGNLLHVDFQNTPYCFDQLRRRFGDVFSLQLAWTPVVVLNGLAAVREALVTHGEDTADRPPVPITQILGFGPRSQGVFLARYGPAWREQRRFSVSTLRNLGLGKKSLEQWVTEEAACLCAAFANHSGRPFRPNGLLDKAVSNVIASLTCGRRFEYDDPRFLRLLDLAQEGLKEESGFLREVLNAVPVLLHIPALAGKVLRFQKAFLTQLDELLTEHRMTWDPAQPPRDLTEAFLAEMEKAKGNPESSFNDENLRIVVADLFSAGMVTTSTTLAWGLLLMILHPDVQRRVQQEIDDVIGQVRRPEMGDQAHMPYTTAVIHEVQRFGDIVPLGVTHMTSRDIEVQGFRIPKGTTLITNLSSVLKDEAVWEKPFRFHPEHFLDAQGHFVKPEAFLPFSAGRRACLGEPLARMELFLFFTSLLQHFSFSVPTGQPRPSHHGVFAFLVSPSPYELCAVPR
# Chain of rat CYP2A1, Cyp2a1 (gene 24894) (P11711 whole entry, looked up): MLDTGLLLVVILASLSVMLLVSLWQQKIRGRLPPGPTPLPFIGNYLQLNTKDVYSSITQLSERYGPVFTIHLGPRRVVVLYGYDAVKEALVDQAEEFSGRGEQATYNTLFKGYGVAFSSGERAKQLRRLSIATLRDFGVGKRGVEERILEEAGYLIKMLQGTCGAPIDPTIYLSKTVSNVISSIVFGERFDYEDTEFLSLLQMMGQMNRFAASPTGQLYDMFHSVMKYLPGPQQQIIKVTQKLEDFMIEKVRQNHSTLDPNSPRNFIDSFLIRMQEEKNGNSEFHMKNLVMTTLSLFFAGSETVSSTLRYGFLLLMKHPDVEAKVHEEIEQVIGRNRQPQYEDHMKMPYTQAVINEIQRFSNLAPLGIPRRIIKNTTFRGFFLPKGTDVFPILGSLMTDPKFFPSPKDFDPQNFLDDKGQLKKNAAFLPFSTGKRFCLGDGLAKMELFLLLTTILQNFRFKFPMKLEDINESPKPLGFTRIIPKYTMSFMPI
# Chain of human CYP2J2, CYP2J2 (gene 1573) (P51589 whole entry, looked up): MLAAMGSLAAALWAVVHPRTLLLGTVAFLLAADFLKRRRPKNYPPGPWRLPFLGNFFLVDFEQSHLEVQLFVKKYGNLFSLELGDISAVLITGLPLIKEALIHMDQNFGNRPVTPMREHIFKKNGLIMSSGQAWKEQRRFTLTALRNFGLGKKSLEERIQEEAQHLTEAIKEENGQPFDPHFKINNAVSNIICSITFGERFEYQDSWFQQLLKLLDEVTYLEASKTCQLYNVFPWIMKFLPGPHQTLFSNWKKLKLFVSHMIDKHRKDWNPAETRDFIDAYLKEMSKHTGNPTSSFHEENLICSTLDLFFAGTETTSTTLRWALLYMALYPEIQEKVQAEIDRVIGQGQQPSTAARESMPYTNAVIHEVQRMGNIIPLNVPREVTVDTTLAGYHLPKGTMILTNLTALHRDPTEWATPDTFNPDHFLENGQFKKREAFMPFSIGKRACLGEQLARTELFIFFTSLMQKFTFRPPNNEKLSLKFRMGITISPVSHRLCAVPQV
# Chain of human CYP2A6, CYP2A6 (gene 1548) (P11509 whole entry, looked up): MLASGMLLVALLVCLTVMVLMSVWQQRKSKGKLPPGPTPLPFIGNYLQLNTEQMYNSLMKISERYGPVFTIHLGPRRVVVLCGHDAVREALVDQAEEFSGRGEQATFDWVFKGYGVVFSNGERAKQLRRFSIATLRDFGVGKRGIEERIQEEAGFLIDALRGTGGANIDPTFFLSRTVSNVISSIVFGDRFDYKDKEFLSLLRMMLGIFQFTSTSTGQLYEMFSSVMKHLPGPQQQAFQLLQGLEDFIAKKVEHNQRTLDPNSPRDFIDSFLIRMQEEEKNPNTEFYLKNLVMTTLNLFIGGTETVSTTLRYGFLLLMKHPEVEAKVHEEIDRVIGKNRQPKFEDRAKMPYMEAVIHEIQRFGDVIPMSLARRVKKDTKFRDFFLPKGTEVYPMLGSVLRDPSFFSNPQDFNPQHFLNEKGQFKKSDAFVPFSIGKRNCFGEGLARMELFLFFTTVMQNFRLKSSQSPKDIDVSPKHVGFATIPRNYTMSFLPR
smiles,measurement,setting,value
CC1(C)CON(Cc2ccccc2Cl)C1=O,outcome,[1],inactive
same,outcome,[2],inactive
same,outcome,[3],inactive
same,outcome,[4],inactive
same,outcome,[5],inactive
same,outcome,[6],inactive
same,outcome,[7],inactive
Nc1c(Cl)c(F)nc(OCC(=O)O)c1Cl,outcome,[1],inactive
same,outcome,[2],inactive
same,outcome,[3],inactive
same,outcome,[4],inactive
same,outcome,[5],inactive
same,outcome,[6],inactive
same,outcome,[7],inactive
CN/C(=N\[N+](=O)[O-])NCc1cnc(Cl)s1,outcome,[1],inactive
same,outcome,[2],inactive
same,outcome,[3],inactive
same,outcome,[4],inactive
same,outcome,[5],inactive
same,outcome,[6],inactive
same,outcome,[7],inactive
CCOc1nc(C(Cl)(Cl)Cl)ns1,outcome,[1],inactive
same,AC50,[2],13.3 µM (active)
same,outcome,[3],inactive
same,outcome,[4],inactive
same,outcome,[5],inactive
same,outcome,[6],inactive
same,outcome,[7],inactive
CCNC(=O)NC(=O)C(C#N)=NOC,outcome,[1],inactive
same,outcome,[2],inactive
same,outcome,[3],inactive
same,outcome,[4],inactive
same,outcome,[5],inactive
same,outcome,[6],inactive
same,outcome,[7],inactive
CC(C)Nc1nc(Cl)nc(NC(C)C)n1,outcome,[1],inactive
same,AC50,[2],4.2 µM (active)
same,outcome,[3],inactive
same,outcome,[4],inactive
same,outcome,[5],inactive
same,outcome,[6],inactive
same,outcome,[7],inactive
COc1cc(OC)nc(NC(=O)NS(=O)(=O)c2ncccc2OCC(F)(F)F)n1,outcome,[1],inactive
same,outcome,[2],inactive
same,outcome,[3],inactive
same,outcome,[4],inactive
same,outcome,[5],inactive
same,outcome,[6],inactive
same,outcome,[7],inactive
Clc1nc(Cl)nc(Nc2ccccc2Cl)n1,outcome,[1],inactive
same,outcome,[2],inactive
same,outcome,[3],inactive
same,outcome,[4],inactive
same,outcome,[5],inactive
same,outcome,[6],inactive
same,outcome,[7],inactive
CCCC(=NOCC)C1=C(O)CC(CC(C)SCC)CC1=O (centres undefined),outcome,[1],inactive
same,outcome,[2],inactive
same,outcome,[3],inactive
same,outcome,[4],inactive
same,outcome,[5],inactive
same,outcome,[6],inactive
same,outcome,[7],inactive
CCOP(=O)(OCC)Oc1nc(Cl)c(Cl)cc1Cl,AC50,[1],23.9 µM (active)
same,outcome,[2],inactive
same,outcome,[3],inactive
same,outcome,[4],inactive
same,outcome,[5],inactive
same,AC50,[6],17.1 µM (active)
same,AC50,[7],20 µM (active)
same,AC50,[8],7.46 µM (active)
same,AC50,[9],8.04 µM (active)
same,AC50,[10],3.36 µM (active)
same,AC50,[11],4.09 µM (active)
same,outcome,[12],inactive
CN=C=S,AC50,[1],20 µM (active)
same,AC50,[2],12 µM (active)
same,outcome,[3],inactive
same,outcome,[4],inactive
same,AC50,[5],11.7 µM (active)
same,AC50,[6],13.7 µM (active)
same,outcome,[7],inactive
Clc1cccc(C(Cl)(Cl)Cl)n1,outcome,[1],inactive
same,outcome,[2],inactive
same,outcome,[3],inactive
same,outcome,[4],inactive
same,outcome,[5],inactive
same,outcome,[6],inactive
same,outcome,[7],inactive
Cc1nc(N(C)C)nc(OC(=O)N(C)C)c1C,outcome,[1],inactive
same,outcome,[2],inactive
same,outcome,[3],inactive
same,outcome,[4],inactive
same,outcome,[5],inactive
same,outcome,[6],inactive
same,outcome,[7],inactive
CNC(=O)N(C)c1nnc(C(C)(C)C)s1,outcome,[1],inactive
same,outcome,[2],inactive
same,outcome,[3],inactive
same,outcome,[4],inactive
same,outcome,[5],inactive
same,outcome,[6],inactive
same,outcome,[7],inactive
COP(=S)(OC)Oc1ccc([N+](=O)[O-])c(C)c1,outcome,[1],inactive
same,AC50,[2],29.6 µM (active)
same,outcome,[3],inactive
same,outcome,[4],inactive
same,AC50,[5],29.6 µM (active)
same,AC50,[6],24.9 µM (active)
same,outcome,[7],inactive
same,AC50,[13],1.98 µM (active)
same,AC50,[9],1.3 µM (active)
same,AC50,[10],0.516 µM (active)
same,outcome,[14],inactive
same,AC50,[15],0.612 µM (active)
same,AC50,[16],4.59 µM (active)
same,AC50,[11],0.168 µM (active)
same,AC50,[17],3.84 µM (active)
same,outcome,[12],inactive
COc1cc(Cl)c(OC)cc1Cl,outcome,[1],inactive
same,outcome,[2],inactive
same,outcome,[3],inactive
same,outcome,[4],inactive
same,outcome,[5],inactive
same,outcome,[6],inactive
same,outcome,[7],inactive
O=P(O)(O)CCCl,outcome,[1],inactive
same,outcome,[2],inactive
same,outcome,[3],inactive
same,outcome,[4],inactive
same,outcome,[5],inactive
same,outcome,[6],inactive
same,outcome,[7],inactive
CCSC(=O)N1CCCCCC1,outcome,[1],inactive
same,outcome,[2],inactive
same,outcome,[3],inactive
same,outcome,[4],inactive
same,outcome,[5],inactive
same,outcome,[6],inactive
same,outcome,[7],inactive
O=C(O)c1c(Cl)ccc2cc(Cl)cnc12,outcome,[1],inactive
same,outcome,[2],inactive
same,outcome,[3],inactive
same,outcome,[4],inactive
same,outcome,[5],inactive
same,outcome,[6],inactive
same,outcome,[7],inactive
COC(=O)NS(=O)(=O)c1ccc(N)cc1,outcome,[1],inactive
same,outcome,[2],inactive
same,outcome,[3],inactive
same,outcome,[4],inactive
same,outcome,[5],inactive
same,outcome,[6],inactive
same,outcome,[7],inactive
